# Test results published in PubChem BioAssay (NCI).
# This is part of a sample that, as a whole, favours compounds with a hit. Of some 83,000 tested, about 20% had one in any assay.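 Compound tested at a single concentration for 48 hours in 96-well plates; a percent growth value below 10 was scored as active.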 Calls of active or inactive are those of the source.
# Tested on: OVCAR-4 ovarian
# Assay: NCI-60 one-dose screen, 48 h (100 = growth as untreated, 0 = no growth, -100 = all killed)
# Details: 10 µM unless noted
row,SMILES,growth
1,CCCCCN1C=C/C(=C\C(=O)N(C)c2ccc(Oc3ccccc3)cc2)c2ccccc21,58.3% (inactive)
2,O=C1Nc2cc(-c3ccc(NC(=O)C4CC4)cc3)ccc2/C1=C/c1ccc[nH]1,73.4% (inactive)
3,COc1cc2nc(-c3ccc(Cl)cc3)cc(OCCCN3CCCC3)c2cc1OC,58.2% (inactive)
4,CCCOC(=O)N[C@H]1CCc2c(Cl)c(OC)c(OC)c(OC)c2-c2ccc(SC)c(=O)cc21,36.3% (inactive)
5,Nc1c(C(=O)Nc2cccc3cnccc23)sc2nc3c(cc12)CN(Cc1ccccc1)CC3,105% (inactive)
6,CCCCOc1ccc(/C(C)=N/Nc2cc(C)nc3ccc(Br)cc23)cc1,101% (inactive)
7,Cc1cnc(C(=O)Nc2nc3ccc(S(=O)(=O)Nc4ccc(C(C)(C)C)cc4)cc3[nH]2)cn1,46.5% (inactive)
8,CCN1CCN(CCNc2nccc(-c3c(-c4cccc(OC)c4)nc4occn34)n2)S1(=O)=O,114% (inactive)
9,CCCCOc1ccc(/C=N/Nc2cc(C)nc3ccc(Br)cc23)cc1,44% (inactive)
10,O=c1[nH]nc(-c2ccccc2)c2sc3ncc(-c4ccc(Br)cc4)n3c12,85.5% (inactive)
11,N#Cc1cc(-c2nc3ccccc3s2)c(=O)n(NS(=O)(=O)c2ccccc2)c1N,107% (inactive)
12,Oc1ccc(C(c2ccc(O)cc2)c2ccc(Br)cn2)cc1,-38.1% (active)
13,CCOC(=O)[C@@H]1CCCN(S(=O)(=O)c2ccc(S(=O)(=O)N(CC)CC)c(F)c2)C1,75.5% (inactive)
14,N#Cc1cccc(-c2ccc3c(c2)NC(=O)/C3=C\c2ccc[nH]2)c1,30.9% (inactive)
15,O=[N+]([O-])c1cc(Br)c2cccc3c2c1CC3,104% (inactive)
16,NS(=O)(=O)c1ccc(Cn2c(SCC(=O)N/N=C/c3ccccc3O)nc3ccccc3c2=O)cc1,40.7% (inactive)
17,CCNC(=O)Oc1ccc(/C(=C(\C)c2ccccc2)c2ccc(OCCN(CC)CC)cc2)cc1,80.8% (inactive)

row,SMILES,growth
1,O=C(N/N=C/c1ccc(Oc2ccccc2)cc1)c1cnn2c1NC(c1ccccc1)C2 (stereo unspecified),26.6% (inactive)
2,NC1=NN=C(N)C1=Cc1cc2ccccc2n2nnnc12,105% (inactive)
3,CCSCC1CC(O)(c2ccccc2)CC(c2ccc(F)cc2)O1 (stereo unspecified),24.5% (inactive)
4,COc1ccc(/C=C(\C#N)n2nc3cccc(F)c3n2)cc1,101% (inactive)
5,Nc1n[nH]c2cccc(C#Cc3cccc(C(=O)Nc4cccc(C(F)(F)F)c4)c3)c12,66.2% (inactive)
6,O=C(Nc1ccccc1C(=O)N/N=C(\c1ccccc1)c1ccccn1)c1ccc(F)cc1,-5.03% (active)
7,C=C1C(=O)O[C@H]2[C@H]1CC/C(C(=O)NCCCCCNC(=O)/C1=C/CC[C@@]3(C)O[C@H]3[C@H]3OC(=O)C(=C)[C@@H]3CC1)=C\CC[C@@]1(C)O[C@@H]21,116% (inactive)
8,N#Cc1c(NCc2ccccc2I)sc2c1CCCCC2,90% (inactive)
9,C=C1C(=O)O[C@H]2[C@H]1CC/C(COC(=O)NCC(C)c1ccc(CC(C)C)cc1)=C\CC[C@@]1(C)O[C@@H]21 (stereo partly specified),-43.8% (active)
10,Cc1cc(C(=O)/C=C/c2ccc[nH]2)ccc1-n1ccc(C(F)(F)F)n1,74.7% (inactive)
11,C=C1C(=O)O[C@H]2[C@H]1CC/C(CNC(=O)/C=C/c1cccc(OC)c1)=C\CC[C@@]1(C)O[C@@H]21,19.4% (inactive)
12,COc1cc(/C=N/NC(=O)c2cnn3c2NC(c2ccccc2)C3)ccc1Oc1ccccc1 (stereo unspecified),31.7% (inactive)
13,COc1cc(/C=C\C(=O)O)ccc1OCc1ccccc1,108% (inactive)
14,COc1cc2c(=O)n(CCN)c3c4cc5c(cc4ccc3c2cc1OC)OCO5,-76% (active)
15,CCCCCN1C=C/C(=C\C(=O)N(C)c2ccc(OC(F)(F)F)cc2)c2ccccc21,87.6% (inactive)
16,CN(C)CC(O)c1ccc(/C=C/c2ccc(Cl)cc2)cc1 (stereo unspecified),25.2% (inactive)

# Tested on: SK-OV-3 ovarian
# Assay: as above
# Details: 10 µM unless noted
row,SMILES,growth
1,CCCCCN1C=C/C(=C\C(=O)N(C)c2ccc(Oc3ccccc3)cc2)c2ccccc21,87.3% (inactive)
2,O=C1Nc2cc(-c3ccc(NC(=O)C4CC4)cc3)ccc2/C1=C/c1ccc[nH]1,105% (inactive)
3,COc1cc2nc(-c3ccc(Cl)cc3)cc(OCCCN3CCCC3)c2cc1OC,75.5% (inactive)
4,CCCOC(=O)N[C@H]1CCc2c(Cl)c(OC)c(OC)c(OC)c2-c2ccc(SC)c(=O)cc21,38.3% (inactive)
5,CCCCCCOc1ccc(/C=N/Nc2cc(C)nc3ccc(Cl)cc23)cc1,90.2% (inactive)
6,Nc1c(C(=O)Nc2cccc3cnccc23)sc2nc3c(cc12)CN(Cc1ccccc1)CC3,111% (inactive)
7,CCCCOc1ccc(/C(C)=N/Nc2cc(C)nc3ccc(Br)cc23)cc1,89.4% (inactive)
8,Cc1cnc(C(=O)Nc2nc3ccc(S(=O)(=O)Nc4ccc(C(C)(C)C)cc4)cc3[nH]2)cn1,43% (inactive)
9,CCN1CCN(CCNc2nccc(-c3c(-c4cccc(OC)c4)nc4occn34)n2)S1(=O)=O,92% (inactive)
10,CCCCOc1ccc(/C=N/Nc2cc(C)nc3ccc(Br)cc23)cc1,91.5% (inactive)
11,O=c1[nH]nc(-c2ccccc2)c2sc3ncc(-c4ccc(Br)cc4)n3c12,70.6% (inactive)
12,O=C(Nc1ccc(NC(=O)c2cc(=O)[nH]c3ccccc23)cc1)Nc1cccc(Cl)c1,74.8% (inactive)
13,N#Cc1cc(-c2nc3ccccc3s2)c(=O)n(NS(=O)(=O)c2ccccc2)c1N,90.3% (inactive)
14,Oc1ccc(C(c2ccc(O)cc2)c2ccc(Br)cn2)cc1,65.4% (inactive)
15,CCOC(=O)[C@@H]1CCCN(S(=O)(=O)c2ccc(S(=O)(=O)N(CC)CC)c(F)c2)C1,82.4% (inactive)
16,N#Cc1cccc(-c2ccc3c(c2)NC(=O)/C3=C\c2ccc[nH]2)c1,24.1% (inactive)
17,O=[N+]([O-])c1cc(Br)c2cccc3c2c1CC3,114% (inactive)
18,NS(=O)(=O)c1ccc(Cn2c(SCC(=O)N/N=C/c3ccccc3O)nc3ccccc3c2=O)cc1,73% (inactive)
19,CCNC(=O)Oc1ccc(/C(=C(\C)c2ccccc2)c2ccc(OCCN(CC)CC)cc2)cc1,83.9% (inactive)

row,SMILES,growth
1,COc1ccc(C(=O)/C=C/c2cc3ccccc3n3nnnc23)cc1,102% (inactive)
2,O=C(N/N=C/c1ccc(Oc2ccccc2)cc1)c1cnn2c1NC(c1ccccc1)C2 (stereo unspecified),48.5% (inactive)
3,NC1=NN=C(N)C1=Cc1cc2ccccc2n2nnnc12,91.7% (inactive)
4,CCSCC1CC(O)(c2ccccc2)CC(c2ccc(F)cc2)O1 (stereo unspecified),25.9% (inactive)
5,Cc1cccc(NC(=O)Nc2ccc(-n3cnc4cc(-c5ccc(O)cc5)ccc43)cc2)c1,60.3% (inactive)
6,COc1ccc(/C=C(\C#N)n2nc3cccc(F)c3n2)cc1,108% (inactive)
7,Nc1n[nH]c2cccc(C#Cc3cccc(C(=O)Nc4cccc(C(F)(F)F)c4)c3)c12,59.6% (inactive)
8,O=C(Nc1ccccc1C(=O)N/N=C(\c1ccccc1)c1ccccn1)c1ccc(F)cc1,2.2% (active)
9,C=C1C(=O)O[C@H]2[C@H]1CC/C(C(=O)NCCCCCNC(=O)/C1=C/CC[C@@]3(C)O[C@H]3[C@H]3OC(=O)C(=C)[C@@H]3CC1)=C\CC[C@@]1(C)O[C@@H]21,120% (inactive)
10,N#Cc1c(NCc2ccccc2I)sc2c1CCCCC2,97.8% (inactive)
11,C=C1C(=O)O[C@H]2[C@H]1CC/C(COC(=O)NCC(C)c1ccc(CC(C)C)cc1)=C\CC[C@@]1(C)O[C@@H]21 (stereo partly specified),100% (inactive)
12,Cc1cc(C(=O)/C=C/c2ccc[nH]2)ccc1-n1ccc(C(F)(F)F)n1,129% (inactive)
13,C=C1C(=O)O[C@H]2[C@H]1CC/C(CNC(=O)/C=C/c1cccc(OC)c1)=C\CC[C@@]1(C)O[C@@H]21,86% (inactive)
14,COc1cc(/C=N/NC(=O)c2cnn3c2NC(c2ccccc2)C3)ccc1Oc1ccccc1 (stereo unspecified),27.6% (inactive)
15,COc1cc(C2=C(c3cn(C)c4ccccc34)COC2=O)cc(OC)c1OC,28.3% (inactive)
16,COc1cc(/C=C\C(=O)O)ccc1OCc1ccccc1,102% (inactive)
17,COc1cc2c(=O)n(CCN)c3c4cc5c(cc4ccc3c2cc1OC)OCO5,16.6% (inactive)
18,CCCCCN1C=C/C(=C\C(=O)N(C)c2ccc(OC(F)(F)F)cc2)c2ccccc21,90.6% (inactive)
19,CN(C)CC(O)c1ccc(/C=C/c2ccc(Cl)cc2)cc1 (stereo unspecified),52.8% (inactive)
